According to PubChem BioAssay (EPA / NIEHS):
Records with an inconclusive call do not appear. Activity calls are given as the source filed them. How the source made its calls: active means hit-call score of the fitted dose curve at least 0.9, where 1 is the maximum; inconclusive means response in the unintended direction; inactive means score below 0.9.

Assay: CCTE_Shafer_MEA_acute_AB: CCTE's Alamar Blue Assay for Cytotoxicity in the Neural Acute Assay, Shafer Lab (AID 2284069);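 further: active compounds lower the viability signal compared with DMSO wells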
Method in brief: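 Read-out: resazurin fluorescence (ex 544, em 590 nm) after CTB reagent at 1:6 dilution in fresh media. Cells: primary rat cortical neuron networks, DIV 13 or 15, chemically exposed on MEA plates; DMSO as negative control/baseline.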
For O=C1O[C@H]([C@@H](O)CO)C(O)=C1O, the outcome was “inactive”. With CN(C)C(=O)C1(N2CCCCC2)CCN(CC[C@@]2(c3ccc(Cl)c(Cl)c3)CN(C(=O)c3ccccc3)CCO2)CC1 the outcome was “inactive”. With CCCCCCCCOC(=O)c1cc(O)c(O)c(O)c1 the outcome was “inactive”. In the case of O=c1[nH]sc2ccccc12, the outcome is reported as “inactive”. In the case of CCN(CC)C(=O)c1cc(S(=O)(=O)Cc2ccccc2)c(N2CCC(c3ccccc3)CC2)cc1N(CC)CCN(C)C, the outcome is reported as “inactive”. With Cc1cc2c(cc1C(F)(F)F)N(C(=O)Nc1ccc(Oc3cccnc3C)nc1)CC2 the outcome was “inactive”. In the case of CN(C[C@@H](CC[N+]12CCC(C3CCCCC3)(CC1)CC2)c1ccc(Cl)c(Cl)c1)C(=O)c1cc(C(F)(F)F)cc(C(F)(F)F)c1, the AC50 is reported as 20 µM (active). With CO[C@H]1/C=C/O[C@@]2(C)Oc3c(C)c(O)c4c(O)c(c(/C=N/N5CCN(C)CC5)c(O)c4c3C2=O)NC(=O)/C(C)=C\C=C\[C@H](C)[C@H](O)[C@@H](C)[C@@H](O)[C@@H](C)[C@H](OC(C)=O)[C@@H]1C the outcome was “inactive”. In the case of NCc1cccc(C2CCN(C(=O)c3ccc(C#Cc4ccccc4F)o3)CC2)c1, the outcome is reported as “inactive”. For O=C(O)c1ccccc1-n1cc(C(=O)O)c(=O)c2cc(Nc3c(F)cc(F)cc3Cl)c(Cl)cc21, the outcome was “inactive”. In the case of CC(C)(c1cc(Br)c(O)c(Br)c1)c1cc(Br)c(O)c(Br)c1, the outcome is reported as “inactive”. In the case of CC(O)CC(C)(C)O (stereo not drawn), the outcome is reported as “inactive”. For Cc1c2ccccc2c(C)c2c1ccc1ccccc12, the outcome was “inactive”. In the case of COc1cc(C(=O)NC2CCN(C)CC2)ccc1Nc1ncc2c(n1)N(C1CCCC1)CC(F)(F)C(=O)N2C, the outcome is reported as “inactive”. With CC(=O)N1CCN(c2ccc(OC[C@H]3CO[C@](Cn4ccnc4)(c4ccc(Cl)cc4Cl)O3)cc2)CC1 the outcome was “inactive”. For CC[C@@H]1C[C@H](N(Cc2cc(C(F)(F)F)cc(C(F)(F)F)c2)C(C)=O)c2cc(C(F)(F)F)ccc2N1C(=O)OC(C)C, the outcome was “inactive”. In the case of CN(C)c1ccc(C(=C2C=CC(=[N+](C)C)C=C2)c2ccc(N(C)C)cc2)cc1, the AC50 is reported as 11.2 µM (active). In the case of Clc1ccccc1C(c1ccccc1)(c1ccccc1)n1ccnc1, the outcome is reported as “inactive”. In the case of CCCCCCCCCCCCO, the outcome is reported as “inactive”. For CC/C(=C(/CC)c1ccc(O)cc1)c1ccc(O)cc1, the outcome was “inactive”. In the case of c1ccc2n[nH]nc2c1, the outcome is reported as “inactive”. In the case of NC(=O)c1nc(-c2cccc(-c3cc(F)ccc3OCC(F)(F)C(F)(F)F)c2)n[nH]1, the outcome is reported as “inactive”. With CC(C)(C)c1cc(/C=C2\SC(N)=NC2=O)cc(C(C)(C)C)c1O the outcome was “inactive”. In the case of CN1C(=O)CC[C@H]1c1cccnc1, the outcome is reported as “inactive”. In the case of CC1=CC(=O)/C(=C(/C)O)C(=O)O1, the outcome is reported as “inactive”. With COc1cccc([C@H](O)C2CCN(CCc3ccc(F)cc3)CC2)c1OC the outcome was “inactive”. With OC12N=C(c3ccccc3)SC1Cc1cc(Cl)ccc12 (stereo not drawn) the outcome was “inactive”. For C[C@]12CC[C@@H]3c4ccc(O)cc4CC[C@H]3[C@@H]1CC[C@H]2O, the outcome was “inactive”.
